Consider 2 compounds from PubChem BioAssay AID493025 (Johns Hopkins Ion Channel Center, 2011).

The structures appear in SMILES notation. Hit rate of the full screen: of about 1,000 compounds, about 570 (57%) were called active. No rule for the calls is given here. The set was probably picked from earlier hits. Only a selection was taken, and actives are over-represented in it overall.

Potassium voltage-gated channel subfamily KQT member 2 (Rattus norvegicus), sequence (O88943 whole entry, looked up): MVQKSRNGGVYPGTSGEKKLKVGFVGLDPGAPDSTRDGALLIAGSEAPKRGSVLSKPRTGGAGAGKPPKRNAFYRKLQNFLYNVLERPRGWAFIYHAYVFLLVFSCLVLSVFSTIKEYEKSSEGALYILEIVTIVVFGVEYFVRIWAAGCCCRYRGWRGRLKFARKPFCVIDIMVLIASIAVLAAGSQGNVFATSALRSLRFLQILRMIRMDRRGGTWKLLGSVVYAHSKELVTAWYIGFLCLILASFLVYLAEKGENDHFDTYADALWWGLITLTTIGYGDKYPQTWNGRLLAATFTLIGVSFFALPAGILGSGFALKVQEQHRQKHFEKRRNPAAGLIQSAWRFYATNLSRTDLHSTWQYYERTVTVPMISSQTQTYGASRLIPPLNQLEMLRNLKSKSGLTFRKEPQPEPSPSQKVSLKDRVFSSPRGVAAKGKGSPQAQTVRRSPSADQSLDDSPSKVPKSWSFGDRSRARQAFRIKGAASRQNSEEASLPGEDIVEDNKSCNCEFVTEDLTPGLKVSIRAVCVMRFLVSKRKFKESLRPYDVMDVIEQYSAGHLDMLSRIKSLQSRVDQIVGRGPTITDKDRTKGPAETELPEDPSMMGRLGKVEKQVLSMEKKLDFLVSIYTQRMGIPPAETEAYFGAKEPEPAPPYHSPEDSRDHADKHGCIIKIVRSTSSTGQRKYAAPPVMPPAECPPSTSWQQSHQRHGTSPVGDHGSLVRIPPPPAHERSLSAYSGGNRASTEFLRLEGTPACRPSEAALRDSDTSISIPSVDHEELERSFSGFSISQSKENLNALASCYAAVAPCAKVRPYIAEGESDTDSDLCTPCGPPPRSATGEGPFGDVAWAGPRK

This test addresses Potassium voltage-gated channel subfamily KQT member 2 (Rattus norvegicus) (UniProt O88943). Kind of test: rat KCNQ2 potassium channel inhibitors, confirmation, cell-based, thallium flux (AID 493025).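 Also: 0% = vehicle wells and values are ratio percent relative to vehicle.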 Conditions: KCNQ2-expressing cells, at 10 µM, active compounds read low.
For `CN(C)CC1Oc2ccccc2OC1(O)c1ccccc1` (configuration not stated), the activity change, negative = inhibition is -32% (active).

On to `O=C(NC(c1ccc(Cl)cc1)P(=O)(Oc1ccccc1)Oc1ccccc1)OCc1ccccc1` (configuration not stated), for which the activity change, negative = inhibition was -23% (active).
